Laboratory results published in PubChem BioAssay AID1159580 (chemical genetic matrix, 2015).
Among all 5,500 compounds or so, about 2,000 (36%) were called active. Inconclusive results (about 18%) are left out. Cut-off read from the data, not from the text of the source: active = normalized growth mostly below about 0.91 (no sharp cut-off); inconclusive = no clear call, values can overlap the other calls; inactive = mostly above about 0.92. This is one part of the list.

Experiment: chemical genetic growth profiling, strain panel (AID 1159580);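 note: tested at 20 µM; growth read once vehicle control cultures reached saturation at 30 °C; 1 = growth at the plate median or of vehicle wells; lower values mean less growth of the strain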
Settings: growth OD

Measured: normalized growth

CCCCCC1C(=O)CCC1CC(=O)OC (stereo unspecified)
inactive: S. cerevisiae deletion strains, locus YJR043C, strain POL32, stronger effect = lower value 0.991 | S. cerevisiae deletion strains, locus YJR066W, strain TOR1, stronger effect = lower value 0.982 | S. cerevisiae deletion strains, locus YJR075W, strain HOC1, stronger effect = lower value 1.01 | S. cerevisiae deletion strains, locus YKL009W, strain mrt4, stronger effect = lower value 0.914 | S. cerevisiae deletion strains, locus YKL068W, stronger effect = lower value 0.952 | S. cerevisiae deletion strains, locus YKL085W, strain MDH1 (second series), stronger effect = lower value 0.96 | S. cerevisiae deletion strains, locus YKL085W, strain MDH1, stronger effect = lower value 0.96 | S. cerevisiae deletion strains, locus YKL160W, strain elf1, stronger effect = lower value 0.988 | S. cerevisiae deletion strains, locus YKR001C, strain vps1, stronger effect = lower value 0.951 | S. cerevisiae deletion strains, locus YKR026C, strain gcn3, stronger effect = lower value 0.976 | S. cerevisiae deletion strains, locus YKR091W, strain srl3, stronger effect = lower value 0.982 | S. cerevisiae deletion strains, locus YLL001W, strain dnm1, stronger effect = lower value 0.983 | S. cerevisiae deletion strains, locus YLL026W, stronger effect = lower value 0.981 | S. cerevisiae deletion strains, locus YLL041C, strain sdh2, stronger effect = lower value 0.982 | S. cerevisiae deletion strains, locus YLR027C, strain aat2, stronger effect = lower value 0.983 | S. cerevisiae deletion strains, locus YLR039C, strain RIC1, stronger effect = lower value 1.03 | S. cerevisiae deletion strains, locus YLR058C, strain SHM2, stronger effect = lower value 1 | S. cerevisiae deletion strains, locus YLR102C, strain apc9, stronger effect = lower value 0.956 | S. cerevisiae deletion strains, locus YLR113W, strain HOG1, stronger effect = lower value 0.942 | S. cerevisiae deletion strains, locus YLR221C, strain rsa3, stronger effect = lower value 0.985 | S. cerevisiae deletion strains, locus YLR258W, strain gsy2, stronger effect = lower value 0.981 | S. cerevisiae deletion strains, locus YLR262C, strain YPT6 (second series), stronger effect = lower value 1.02 | S. cerevisiae deletion strains, locus YLR262C, strain YPT6, stronger effect = lower value 1.05 | S. cerevisiae deletion strains, locus YLR268W, strain sec22, stronger effect = lower value 0.956 | S. cerevisiae deletion strains, locus YLR320W, strain mms22, stronger effect = lower value 0.97 | S. cerevisiae deletion strains, locus YLR330W, strain CHS5, stronger effect = lower value 0.97 | S. cerevisiae deletion strains, locus YLR342W, strain FKS1 (second series), stronger effect = lower value 1.08 | S. cerevisiae deletion strains, locus YLR342W, strain FKS1, stronger effect = lower value 0.984 | S. cerevisiae deletion strains, locus YLR357W, strain rsc2, stronger effect = lower value 0.947 | S. cerevisiae deletion strains, locus YLR370C, strain arc18, stronger effect = lower value 0.978 | S. cerevisiae deletion strains, locus YLR371W, strain rom2, stronger effect = lower value 0.958 | S. cerevisiae deletion strains, locus YLR384C, strain iki3, stronger effect = lower value 0.961 | S. cerevisiae deletion strains, locus YLR418C, strain cdc73, stronger effect = lower value 1.02 | S. cerevisiae deletion strains, locus YML016C, strain PPZ1, stronger effect = lower value 0.975 | S. cerevisiae deletion strains, locus YML032C, strain rad52, stronger effect = lower value 0.983 | S. cerevisiae deletion strains, locus YML120C, strain ndi1, stronger effect = lower value 0.994 | S. cerevisiae deletion strains, locus YML124C, strain tub3, stronger effect = lower value 0.941 | S. cerevisiae deletion strains, locus YMR058W, strain fet3, stronger effect = lower value 0.992 | S. cerevisiae deletion strains, locus YMR078C, strain ctf18, stronger effect = lower value 0.945 | S. cerevisiae deletion strains, locus YMR125W, strain sto1, stronger effect = lower value 0.971 | S. cerevisiae deletion strains, locus YMR129W, stronger effect = lower value 0.973 | S. cerevisiae deletion strains, locus YMR205C, strain PFK2, stronger effect = lower value 0.969 | S. cerevisiae deletion strains, locus YMR223W, strain ubp8, stronger effect = lower value 0.981 | S. cerevisiae deletion strains, locus YMR231W, strain pep5, stronger effect = lower value 0.97 | S. cerevisiae deletion strains, locus YMR263W, strain SAP30, stronger effect = lower value 1.02 | S. cerevisiae deletion strains, locus YMR307W, strain GAS1, stronger effect = lower value 1.24 | S. cerevisiae deletion strains, locus YNL067W, strain RPL9B, stronger effect = lower value 1.03 | S. cerevisiae deletion strains, locus YNL071W, strain lat1, stronger effect = lower value 0.988 | S. cerevisiae deletion strains, locus YNL153C, strain GIM3, stronger effect = lower value 1.02 | S. cerevisiae deletion strains, locus YNL183C, strain NPR1, stronger effect = lower value 0.928 | S. cerevisiae deletion strains, locus YNL209W, strain ssb2, stronger effect = lower value 0.983 | S. cerevisiae deletion strains, locus YNL233W, strain BNI4, stronger effect = lower value 1.04 | S. cerevisiae deletion strains, locus YNL248C, strain rpa49, stronger effect = lower value 0.967 | S. cerevisiae deletion strains, locus YNL250W, strain rad50, stronger effect = lower value 0.945 | S. cerevisiae deletion strains, locus YNL271C, strain bni1, stronger effect = lower value 0.937 | S. cerevisiae deletion strains, locus YNL298W, strain CLA4, stronger effect = lower value 0.966 | S. cerevisiae deletion strains, locus YNL307C, strain MCK1, stronger effect = lower value 0.97 | S. cerevisiae deletion strains, locus YNL322C, strain KRE1 (second series), stronger effect = lower value 0.981 | S. cerevisiae deletion strains, locus YNL322C, strain KRE1, stronger effect = lower value 0.988 | S. cerevisiae deletion strains, locus YNR049C, strain mso1, stronger effect = lower value 0.987 | S. cerevisiae deletion strains, locus YNR052C, strain pop2, stronger effect = lower value 0.978 | S. cerevisiae deletion strains, locus YOL012C, strain htz1 1.15 | S. cerevisiae deletion strains, locus YOL147C, strain pex11, stronger effect = lower value 0.965 | S. cerevisiae deletion strains, locus YOR001W, strain rrp6, stronger effect = lower value 0.977 | S. cerevisiae deletion strains, locus YOR061W, strain CKA2, stronger effect = lower value 0.99 | S. cerevisiae deletion strains, locus YOR069W, strain VPS5, stronger effect = lower value 0.978 | S. cerevisiae deletion strains, locus YOR070C, strain gyp1, stronger effect = lower value 0.972 | S. cerevisiae deletion strains, locus YOR080W, strain dia2, stronger effect = lower value 0.974 | S. cerevisiae deletion strains, locus YOR083W, strain WHI5, stronger effect = lower value 0.986 | S. cerevisiae deletion strains, locus YOR106W, strain vam3, stronger effect = lower value 1.03 | S. cerevisiae deletion strains, locus YOR136W, strain idh2, stronger effect = lower value 0.973 | S. cerevisiae deletion strains, locus YOR144C, strain elg1, stronger effect = lower value 0.963 | S. cerevisiae deletion strains, locus YOR184W, strain ser1, stronger effect = lower value 0.921 | S. cerevisiae deletion strains, locus YOR231W, strain MKK1, stronger effect = lower value 0.977 | S. cerevisiae deletion strains, locus YOR265W, strain rbl2, stronger effect = lower value 0.981 | S. cerevisiae deletion strains, locus YOR270C, strain vph1, stronger effect = lower value 0.997 | S. cerevisiae deletion strains, locus YOR290C, strain snf2, stronger effect = lower value 1 | S. cerevisiae deletion strains, locus YOR316C, strain cot1, stronger effect = lower value 0.952 | S. cerevisiae deletion strains, locus YPL051W, strain arl3, stronger effect = lower value 0.991 | S. cerevisiae deletion strains, locus YPL055C, strain LGE1, stronger effect = lower value 1 | S. cerevisiae deletion strains, locus YPL078C, strain atp4, stronger effect = lower value 0.975 | S. cerevisiae deletion strains, locus YPL106C, strain sse1, stronger effect = lower value 0.999 | S. cerevisiae deletion strains, locus YPL240C, strain hsp82, stronger effect = lower value 0.969 | S. cerevisiae deletion strains, locus YPL241C, strain CIN2, stronger effect = lower value 0.977 | S. cerevisiae deletion strains, locus YPL256C, strain CLN2, stronger effect = lower value 0.97 | S. cerevisiae deletion strains, locus YPR119W, strain clb2, stronger effect = lower value 0.939 | S. cerevisiae deletion strains, locus YPR141C, strain kar3, stronger effect = lower value 0.944 | S. cerevisiae deletion strains, locus YPR163C, strain tif3, stronger effect = lower value 0.963 | S. cerevisiae deletion strains, locus YPR167C, strain met16, stronger effect = lower value 0.959 | S. cerevisiae deletion strains, strain wtn01, stronger effect = lower value 0.962 | S. cerevisiae strains, strain wild type, stronger effect = lower value 1
